About 910 (0.41%) of roughly 220,000 compounds were called active. The list comes from a sample in which actives are over-represented; it also holds similar structures and randomly drawn compounds. Entries with a potency or affinity are not part of this list. A number with no mark means an inactive call.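 How the source made its calls: active means primary inhibition above the hit cutoff, then over 50% inhibition at one or more dose response concentrations (cut at about 23% in these data, passing the limit was not always enough); inconclusive means conflicting primary data, or primary hits not chosen for dose response; inactive means low primary inhibition, or under 50% at every dose.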
These molecules were tested against Aminopeptidase N (Plasmodium falciparum (isolate 3D7)) (UniProt O96935) (assay: P. falciparum M1AAP inhibitors, biochemical, fluorogenic H-Leu-NHMec substrate, 1536-well (AID 1445;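 further: plate controls were DMSO full reaction for no effect and no enzyme background for full effect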)). Settings: recombinant M1AAP, H-Leu-NHMec fluorogenic kinetic assay; at 30 µM, hits give high values unless noted.
Chain of Aminopeptidase N (Plasmodium falciparum (isolate 3D7)) (O96935 whole entry, looked up): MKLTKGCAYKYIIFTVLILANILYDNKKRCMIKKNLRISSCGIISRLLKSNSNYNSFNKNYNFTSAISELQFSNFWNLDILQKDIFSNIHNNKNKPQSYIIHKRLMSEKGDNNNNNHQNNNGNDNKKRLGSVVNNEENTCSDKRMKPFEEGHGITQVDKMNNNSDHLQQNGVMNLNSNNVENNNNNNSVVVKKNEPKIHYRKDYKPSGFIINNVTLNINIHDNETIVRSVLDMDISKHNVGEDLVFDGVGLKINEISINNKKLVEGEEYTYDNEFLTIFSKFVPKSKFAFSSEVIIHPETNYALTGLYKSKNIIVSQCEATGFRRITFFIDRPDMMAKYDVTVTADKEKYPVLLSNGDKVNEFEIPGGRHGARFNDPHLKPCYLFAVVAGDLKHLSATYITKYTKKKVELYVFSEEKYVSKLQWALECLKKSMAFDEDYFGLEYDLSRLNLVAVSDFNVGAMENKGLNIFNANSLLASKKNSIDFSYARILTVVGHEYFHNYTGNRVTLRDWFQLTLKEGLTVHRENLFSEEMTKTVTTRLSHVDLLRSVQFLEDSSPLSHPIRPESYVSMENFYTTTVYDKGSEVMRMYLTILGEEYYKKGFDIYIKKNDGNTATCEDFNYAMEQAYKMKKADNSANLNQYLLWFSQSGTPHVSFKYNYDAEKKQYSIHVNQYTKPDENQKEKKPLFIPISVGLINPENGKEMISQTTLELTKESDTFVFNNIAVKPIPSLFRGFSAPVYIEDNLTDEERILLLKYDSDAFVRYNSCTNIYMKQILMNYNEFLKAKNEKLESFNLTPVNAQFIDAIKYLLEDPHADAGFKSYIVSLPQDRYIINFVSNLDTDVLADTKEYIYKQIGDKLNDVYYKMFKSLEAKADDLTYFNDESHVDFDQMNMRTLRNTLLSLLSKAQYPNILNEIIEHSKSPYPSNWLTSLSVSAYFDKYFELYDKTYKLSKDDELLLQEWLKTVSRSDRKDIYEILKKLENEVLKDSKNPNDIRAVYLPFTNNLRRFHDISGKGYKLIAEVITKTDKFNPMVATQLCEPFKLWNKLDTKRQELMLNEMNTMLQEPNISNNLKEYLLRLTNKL

| SMILES | inhibition |
| --- | --- |
| COc1ccc(Cn2nnc3c(=O)[nH]c(C(=O)NCCc4ccc(F)cc4)nc32)cc1OC | 24.5% (active) |
| COc1ccc(N(C)C(=S)Nc2ccc3nc(C)c(C)nc3c2)cc1 | 0.41% |
| Cc1ccc(S(=O)(=O)NC2=NCN(CCN3CCOCC3)CN2)cc1 | 2.01% |
| CC(C)CN(C(=O)CSc1nnc2ccccn12)c1c(N)n(CC(C)C)c(=O)[nH]c1=O | 6.58% |
| CCCN(CCC)C(=O)CSc1nc2ccsc2c(=O)n1NC(=O)c1ccccc1 | 2.56% |
| CCOC(=O)c1ccc(N2C(=O)C(O)=C(C(C)=O)C2c2ccc(O)c(OC)c2)cc1 (stereo not drawn) | 11% |
| COc1ccc(/C=N/NC(=S)Nc2ccccc2)cc1COc1ccc(Br)cc1 | 5.9% |
| O=C(Nc1cccc(-c2nc3ccccc3o2)c1)c1cccnc1 | 8.84% |
| C=CCn1c(CNc2ccccc2)nnc1SCC(=O)N/N=C/c1ccccc1O | 30.8% |
| Cc1cc(C)n(-c2nc3ccccc3nc2N2CCCCCC2)n1 | 5.75% |
| CC(/C=C1\SC(=S)N(NC(=O)c2cccc(O)c2)C1=O)=C\c1ccccc1 | -3.91% |
| O=C(CN(c1ccccc1)S(=O)(=O)c1ccccc1)NCCSc1nc2ccccc2s1 | 4.5% |
| c1ccc(-c2nc3nc4ccccc4nc3n2CC2CCCO2)cc1 (stereo not drawn) | 15.8% |
| O=C1CNC(=O)/C1=C\N1CCN(C(c2ccccc2)c2ccccc2)CC1 | 10.1% |
| O=C1CCCc2oc3c(cc(NS(=O)(=O)c4ccc5c6c(cccc46)C(=O)N5)c4ccccc43)c21 | 3.6% |
| O=C(Nc1cc(C(F)(F)F)ccc1Cl)C(Sc1nnc(-c2cccs2)o1)c1ccccc1 (stereo not drawn) | -4.08% |
| COc1ccc(/C=C/c2cc(C(F)(F)F)[nH]c(=O)n2)cc1OC | 10.6% |
| COc1ccc(NC(=S)N(CCc2c(C)[nH]c3ccccc23)Cc2ccco2)cc1 | -1.5% |
| COc1cc(C)c(S(=O)(=O)NC2CC(C)(C)NC(C)(C)C2)cc1C | -4.25% |
| CC(C)Cn1c2c(c(O)c(C(=O)Nc3ncccc3O)c1=O)CCCC2 | 16.5% |
| FC(F)C(F)(F)C1=CC(c2cccs2)=NCCN1 | 6.95% |
| CCOC(=O)C1=C(O)/C(=C/c2ccccn2)SC1=Nc1ccc(Cl)cc1 | -2.13% |
| CP(C)(=O)CCP(=O)(c1ccccc1)c1ccccc1 | 2.48% |
| COc1ccc(C2=NOC(C(=O)Nc3cc(C)on3)C2)cc1OC (stereo not drawn) | 9.84% |

| SMILES | inhibition |
| --- | --- |
| COc1ccc2cc1Oc1ccc(cc1)C[C@H]1c3cc(c(OC)cc3CCN1C)Oc1c(OC)c(OC)cc3c1[C@H](C2)N(C)CC3 | 0.59% |
| CN1CCN(Cc2oc(CO)cc(=O)c2O)CC1 | -1.32% |
| Cc1ccc(S(=O)(=O)Nc2nc3n(n2)C(c2ccc(Cl)cc2)CC(=O)N3)cc1 (stereo not drawn) | 4.26% |
| CCOc1ccc(/C=C2\SC(=S)N(Nc3ccccc3)C2=O)cc1OC | 1.22% |
| COc1ccccc1OCC(=O)N/N=C1\CCc2ccccc21 | -5.88% |
| Cc1ccc(C)c(-n2c(Cc3cccs3)n[nH]c2=S)c1 | -6.44% |
| Cc1ccsc1/C=N/NC(=O)c1ccc([N+](=O)[O-])cc1 | 4% |
| O=C(NCc1ccccc1Cl)c1ccc(CSc2nc3ccncc3[nH]2)cc1 | 1.57% |
| Cc1ccc(S(=O)(=O)N(C)C)cc1NC(=O)Nc1ccccc1 | 3.2% |
| Cc1ccc(S(=O)(=O)c2c(N)n(Cc3ccco3)c3nc4ccccc4nc23)cc1 | 24.7% (active) |
| O=C(O)CSc1cc(NS(=O)(=O)c2cccc([N+](=O)[O-])c2)c2ccccc2c1O | 19.8% |
| CCC1=NN2C(=N)/C(=C\c3cccn3-c3c(C)cccc3C)C(=O)N=C2S1 | 13.2% |
| O=C(Nc1ccccc1)N1CCn2c1nc1ccccc12 | 3.81% |
| COCCNC(=O)c1cc2oc3ccccc3c2n1C | 15% |
| COc1cc(/C=N/NC(=O)C(Cc2c[nH]c3ccccc23)NC(=O)OCC(C)C)cc([N+](=O)[O-])c1OCc1ccccc1 (stereo not drawn) | 9.91% |
| N=c1c(C(=O)NCc2ccco2)cc2c(=O)n3ccccc3nc2n1Cc1ccccc1 | 11.6% |
| COC(=O)C(C(C)=O)C1=C/C(=N\S(=O)(=O)c2ccc(C)cc2)c2ccccc2C1=O (stereo not drawn) | 12.9% |
| O=C(NCc1ccc2c(c1)OCO2)C1CCCN1C(=O)Nc1ccc(F)cc1 (stereo not drawn) | 11.2% |
| O=C1NC(=S)N/C1=C\c1cccc([N+](=O)[O-])c1 | -1.35% |
| Oc1c(C(c2cccc(F)c2)N2CCN(Cc3ccccc3)CC2)sc2ncnn12 (stereo not drawn) | 9.71% |
| O=c1oc(-c2ccccc2NS(=O)(=O)c2ccccc2)nc2ccccc12 | 9.41% |
| O=C(COC(=O)CCc1ccc(S(=O)(=O)N2CCOCC2)cc1)NCc1ccccc1Cl | -2.82% |
| Fc1ccc(NC(=S)NC23CN4CN(CN(C4)C2)C3)cc1 | 6.25% |
| Clc1ccc(-c2nc(-c3cc4cc(Cl)ccc4o3)cs2)cc1 | 2.11% |

| SMILES | inhibition |
| --- | --- |
| O=C(NCc1n[nH]c(=S)n1-c1ccc(Br)cc1)c1ccc(S(=O)(=O)N2CCOCC2)cc1 | 2.45% |
| Cc1cc(C)nc(N2CCC(C(=O)NCCc3ccc(F)cc3)CC2)n1 | 3.16% |
| Cc1ccc(C(=O)NCCN2CCNC2=O)cc1 | -8.25% |
| N#C/C(=C\c1ccc(O)c(O)c1)S(=O)(=O)c1ccccc1 | 24.6% (active) |
| O=C(O)CCC(=O)OC1CC2CCC1C2 (stereo not drawn) | -3.14% |
| CCOC(=O)c1c(C)oc2ccc(NS(=O)(=O)c3cccs3)cc12 | 17.3% |
| COc1ccccc1NC(=O)Cc1noc(CSc2nnc(C)n2C)n1 | -2.44% |
| Cc1ccccc1NC(=O)CSc1nnc(-c2ccoc2C)n1CCc1ccccc1 | 8.39% |
| O=C(c1cccc([N+](=O)[O-])c1)N1CCN(Cc2ccc3c(c2)OCO3)CC1 | 0.06% |
| CCn1c(SCC(=O)Nc2nc3ccccc3s2)nnc1-c1ccc(Br)cc1 | 4.22% |
| CCc1ccc2nc(N=C(N)N)nc(C)c2c1 | 5.85% |
| CC(=O)Nc1cccc(/C(C)=N/NC(=O)c2cc(-c3ccncc3)nc3ccccc23)c1 | 10.5% |
| O=C(Cc1nn[nH]n1)NCc1ccccc1Cl | 1.85% |
| Cc1ccc(NC(=O)Nc2sc(=S)n(C)c2C)cc1 | -0.53% |
| COc1ccc(S(=O)(=O)NCc2cc(-c3ccccc3Cl)no2)cc1 | 1.55% |
| CSc1ncccc1C(=O)OCC(=O)N(C)C | 7.72% |
| CSc1ccc(C2C(C#N)=C(N)Oc3c2ccc(=O)c2c(C)oc(C)c32)cc1 (stereo not drawn) | 23.3% (active) |
| Cc1ccc(CSC2=Nc3ccccc3C3=NC(CC(=O)NCc4ccco4)C(=O)N23)cc1 (stereo not drawn) | 25.5% (active) |
| COc1ccc(Oc2c(C)oc3c(CN(C)C)c(O)ccc3c2=O)cc1 | 2.59% |
| CCN(CC)C(=O)c1sc2nc(-c3cccs3)cc(-c3cccs3)c2c1N | 7.47% |
| CC1CCc2cccc3c2N1c1cc(C#N)c(C#N)cc1O3 (stereo not drawn) | -3.31% |
| O=C(NC(Cc1ccccc1)c1nc2ccccc2[nH]1)C1CC(=O)N(c2ccc3c(c2)OCCO3)C1 (stereo not drawn) | 26% (active) |
| COc1ccc(C(=O)/C=C/Nc2cc(C)on2)cc1 | 8.8% |
| O=C1NC(=S)N/C1=C/c1cc([N+](=O)[O-])ccc1O | 27.2% (active) |

| SMILES | inhibition |
| --- | --- |
| O=C(C1CCC1)N1CCN(Cc2ccccc2)CC1 | 7.01% |
| Oc1c(Cl)cc(Cl)c2c1NCCC2 | 7.06% |
| Cc1csc(SCC(=O)Nc2cccc(S(=O)(=O)N3CCOCC3)c2)n1 | 0% |
| CCSc1nnc(NC(=O)CSc2c(Cl)cccc2Cl)s1 | 4.43% |
| O=C(NNC(=O)c1ccccc1Br)c1ccc(Cl)cc1 | -5.75% |
| CCNc1nc(Cl)nc(-c2cn(-c3ccccc3)c3ccccc23)n1 | -7.96% |
| O=C1N/C(=N/O)S/C1=C/c1cccc([N+](=O)[O-])c1 | 13.8% |
| Cc1nc(SCc2ccccc2C)n[nH]1 | -7.66% |
| S=c1[nH]nc(-c2cccnc2)n1/N=C/C=C/c1ccccc1 | 10.4% |
| CC(=O)Nc1ccc2nc(NC(=O)c3cccs3)sc2c1 | 4.98% |
| Cc1nn(-c2ccccc2)c(N)c1C1(O)C(=O)N(C)c2ccccc21 (stereo not drawn) | 1.69% |
| CCOC(=O)COc1ccc(N)cc1CC(NC(C)=O)(C(=O)OCC)C(=O)OCC | 6.1% |
| CCC(C)Nc1nc(OC(C(F)(F)F)C(F)(F)F)nc(OC(C(F)(F)F)C(F)(F)F)n1 (stereo not drawn) | 9.34% |
| O=C(O)Cc1sc(-c2cccnc2)nc1-c1ccc(Br)cc1 | 9.14% |
| Cn1cc(CNC(=O)C2c3ccccc3Oc3ccccc32)cn1 | 13.7% |
| C=CCNC(=O)/C(C#N)=C\c1cc(Cl)c(O)c(OCC)c1 | 1.82% |
| O=C1OCC=C1NNC(=O)c1cccnc1 | 4.75% |
| COc1nnc(-c2ccc(N3CCOCC3)c(NC(C)=O)c2)c2ccccc12 | 4.98% |
| O=C(CNC(=O)c1cccc(Br)c1)N/N=C/c1cc(Br)cc(Br)c1O | 0.13% |
| O=C(Nc1ccc2nn(-c3ccccc3)nc2c1)c1cccs1 | -15.1% |
| COc1ccc2[nH]c(=O)c(CN(Cc3nnnn3Cc3ccco3)C3CCCCC3)cc2c1 | 16% |

Reference: PubChem BioAssay AID1445 (SRMLSC, 2008)
